Assay outcomes: PubChem, several laboratories
Compounds with a hit are over-represented: about 1.2% of the library has one in this group of screens.
NALP1 inh – NALP1 inhibition. S. cerevisiae NALP1/ASC/caspase-1 growth, X-gal OD620, 72 h. inhibition, % at 10 µM. 0.61% of 280,000 active. AID 2071; in the data active = inhibition mostly above about 24%, no sharp cut-off; inactive = mostly below about 32%
APOBEC3G inh – blocks human APOBEC3G single-stranded DNA deamination. Q9HC16. recombinant A3G, ssDNA deamination FAM/TAMRA fluorescence. inhibition, % at 20 µM. 0.28% of 330,000 active;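 active = inhibition of at least 40% at 20 µM, with no more than 30% in the related APOBEC3A deaminase screen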;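 also: plate controls were DMSO wells with A3G for no effect and wells lacking A3G enzyme for full effect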
PolyA inh – yeast polyadenylation inhibition; S. cerevisiae SKY197-pL101 polyadenylation reporter, beta-gal luminescence; efflux-impaired pdr1/pdr3 knockout yeast; score 100 = 6 SD above DMSO; activity score, % at 12 µM; 0.02% of 300,000 active; AID 1875;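 active = lowest replicate activity score at least 50, where 100 means six control SD above control mean; inconclusive = lowest score under 50 but half or more replicates reach 50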;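 also: yeast exposed to compound for 9 h at 30 °C; higher score means more reporter readthrough which indicates perturbed polyadenylation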
APOBEC3A inh – inhibitors of human APOBEC3A DNA deaminase. AID 493011. recombinant A3A, FAM/TAMRA ssDNA deamination fluorescence. 0.41% of 330,000 active. inhibition, % at 20 µM. P31941;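 active = at least 40% inhibition at 20 µM here, with at most 30% in a related deaminase screen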;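 also: plate controls were A3A with DMSO for no effect and wells lacking A3A enzyme for full effect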
Target sequence (P31941 whole entry, looked up): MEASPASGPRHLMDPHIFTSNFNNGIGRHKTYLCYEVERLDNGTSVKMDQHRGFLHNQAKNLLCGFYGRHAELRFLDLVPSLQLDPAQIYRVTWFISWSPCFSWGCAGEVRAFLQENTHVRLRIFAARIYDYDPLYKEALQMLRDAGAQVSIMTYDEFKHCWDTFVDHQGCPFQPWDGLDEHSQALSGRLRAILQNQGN
APOBEC3G confirm – APOBEC3G (human) deaminase inhibition, confirmed; recombinant A3G ssDNA deaminase, UDG/FAM-TAMRA fluorescence; inhibition, % at 20 µM; AID 493152; 72% of 890 active; shares compounds with APOBEC3G inh;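 active = inhibition reaching a set limit in any replicate at 20 µM, the limit being 80% of the first screen's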
UDG ctr A3G – inhibits E. coli UDG, flagging false APOBEC3G inhibitors | shares compounds with APOBEC3G inh | UDG counterscreen, FAM/TAMRA oligo fluorescence | inhibition, % at 20 µM | 710 tested, under 10 active | AID 504715;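 active = compounds giving 40% or more inhibition at 20 µM in any one of the three replicates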;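 also: plate controls were DMSO wells with UDG and oligo for no effect and DMSO wells lacking both for full effect; inhibitors lower the FAM signal released by uracil excision and alkaline cleavage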
Target sequence (P12295 whole entry, looked up): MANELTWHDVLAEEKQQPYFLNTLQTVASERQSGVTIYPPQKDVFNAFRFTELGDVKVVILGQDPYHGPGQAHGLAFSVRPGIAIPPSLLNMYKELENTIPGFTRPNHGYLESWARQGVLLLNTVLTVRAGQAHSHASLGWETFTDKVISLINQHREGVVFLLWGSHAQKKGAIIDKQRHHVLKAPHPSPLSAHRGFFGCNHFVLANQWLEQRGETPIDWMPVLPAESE
Active calls of the source: *; ! = not active in a repeat.

COc1ccc(C2=NS(=O)(=O)N(C)C(C(=O)NC3CCCC3)=C2)cc1OC was read as NALP1 inh 8, APOBEC3G inh 2, PolyA inh 2 and APOBEC3A inh -1.
O=C(CSc1cn[nH]n1)Nc1cccc(C(=O)O)c1 was read as NALP1 inh 18, APOBEC3G inh 62*, PolyA inh -3, APOBEC3A inh -1, APOBEC3G confirm 87* and UDG ctr A3G -7.
For Cc1ccc(C2(C)NC(=O)N(CC(=O)Nc3nc(-c4ccccn4)cs3)C2=O)cc1 (stereo not given) the results were APOBEC3G inh 56*, PolyA inh -1, APOBEC3A inh 2, APOBEC3G confirm 67* and UDG ctr A3G 0.
O=C(C1COc2ccccc2O1)N1CCCC1 (stereo not given) was read as NALP1 inh -4, APOBEC3G inh -6, PolyA inh 6 and APOBEC3A inh -4.
N#Cc1c(N)sc(=S)c2c1CCCC2 was read as NALP1 inh -6, APOBEC3G inh 47*, PolyA inh -10, APOBEC3A inh 24 and APOBEC3G confirm 25.
Cc1ccc(OC(=O)c2sc(Cl)nc2C)cc1C was read as NALP1 inh 27, APOBEC3G inh 54*, PolyA inh 5, APOBEC3A inh 0, APOBEC3G confirm -1 and UDG ctr A3G -1.
Cc1c(Cl)c([N+](=O)[O-])nn1CC(=O)NCC(C)C was read as NALP1 inh 8, APOBEC3G inh 48*, PolyA inh 6, APOBEC3A inh -1, APOBEC3G confirm -7 and UDG ctr A3G -1.
Screening CC(=O)Oc1cccc2c1C(=O)c1c(OC(C)=O)cc(C(=O)O)cc1C2=O returned NALP1 inh 39, APOBEC3G inh 37, PolyA inh -6 and APOBEC3A inh 4.
For O=C(NC1CCCCCC1)c1ccco1 the results were NALP1 inh -8, APOBEC3G inh 0, PolyA inh -12 and APOBEC3A inh 0.
For Cc1ccc(COc2ccc(/C=N/O)cc2)cc1 the results were NALP1 inh 25, APOBEC3G inh -6, PolyA inh 7 and APOBEC3A inh -2.
For C1=C(c2cc3ccccc3cn2)CCCC1 the results were APOBEC3G inh -9 and APOBEC3A inh -1.
Screening COc1ccccc1NS(=O)(=O)c1cc(NC(=O)c2ccc(Cl)nc2)ccc1N1CCCC1 returned APOBEC3G inh 66*, APOBEC3A inh 2, APOBEC3G confirm 68* and UDG ctr A3G -4.
For COCCCN1C(=O)C(=O)/C(=C(/O)c2ccc(OC)cc2)C1c1ccc(O)c(OC)c1 (stereo not given) the results were NALP1 inh 5, APOBEC3G inh -5, PolyA inh 11 and APOBEC3A inh -11.
For COc1ccccc1-c1n[nH]c(=S)n1-c1ccccc1 the results were NALP1 inh 0, APOBEC3G inh 40*, PolyA inh 9, APOBEC3A inh 1, APOBEC3G confirm 69* and UDG ctr A3G -3.
Screening CC(O)CC(C(=O)NNc1ccccc1)C(=O)NNc1ccccc1 (stereo not given) returned NALP1 inh 12, APOBEC3G inh 44*, PolyA inh -6, APOBEC3A inh -2, APOBEC3G confirm 1 and UDG ctr A3G -3.
For O=C(Nc1ccc(Cl)cc1Cl)c1cccc(N2C(=O)C=CC2=O)c1 the results were APOBEC3G inh 53*, PolyA inh -14, APOBEC3A inh 8, APOBEC3G confirm 59* and UDG ctr A3G -3.
Screening Cc1cc(C)c(NC(=O)CSc2nc(=O)n3cc(C)ccc3n2)c(C)c1 returned APOBEC3G inh -7, PolyA inh -4 and APOBEC3A inh -2.
`S=c1[nH]nc(-c2ccccn2)n1/N=C/c1ccc(Cl)c(Cl)c1` gave NALP1 inh -4, APOBEC3G inh 46*, PolyA inh 4, APOBEC3A inh 15, APOBEC3G confirm 45* and UDG ctr A3G -4.
`Cc1cc(=O)n2[nH]c(-c3ccsc3-n3c(C)ccc3C)cc2n1` gave APOBEC3G inh 43*, PolyA inh 0, APOBEC3A inh 29, APOBEC3G confirm 44* and UDG ctr A3G -5.
Screening C=CCn1c(SCC(=O)c2c(N)n(C)c(=O)n(C)c2=O)nnc1-c1ccncc1 returned NALP1 inh 32, APOBEC3G inh -5, PolyA inh -10 and APOBEC3A inh 11.
For C=CCn1c(=O)c2ccccc2n2c(=S)[nH]nc12 the results were NALP1 inh -15, APOBEC3G inh 50*, PolyA inh 6, APOBEC3A inh -7, APOBEC3G confirm 80* and UDG ctr A3G -3.
Screening Cc1ccc(-n2nnnc2SCC(=O)NCC2CCCO2)cc1C (stereo not given) returned APOBEC3G inh -6 and APOBEC3A inh -1.
Cc1ccc(-c2nc(SCC(=O)Nc3cc(C)on3)c3c(=O)n(C)c(=O)n(C)c3n2)cc1 was read as NALP1 inh 4, APOBEC3G inh -8, PolyA inh -10 and APOBEC3A inh -1.
Screening COCCCC/C(=N\OCCN)c1ccc(C(F)(F)F)cc1 returned NALP1 inh 36, APOBEC3G inh 81*!, PolyA inh -1, APOBEC3A inh 0, APOBEC3G confirm -6 and UDG ctr A3G 0.
For Cc1cc(NC(=O)CSc2nnc(CNc3ccc(F)cc3)n2C2CCCCC2)no1 the results were NALP1 inh 8, APOBEC3G inh -6, PolyA inh 20 and APOBEC3A inh -1.
`COc1ccc(OC)c(/C=N/n2c(-c3n[nH]c4c3CCC4)n[nH]c2=S)c1` gave NALP1 inh 4, APOBEC3G inh 42*, PolyA inh -9, APOBEC3A inh -6, APOBEC3G confirm 83* and UDG ctr A3G -2.
COc1ccc(S(=O)(=O)N2CCCCCC2)cc1NS(=O)(=O)c1cc(C(=O)O)cc(C)c1C was read as APOBEC3G inh -9 and APOBEC3A inh -5.
Cc1ccc(N2C(=O)CS(=O)C(c3ccccc3)C2=O)cc1C (stereo not given) was read as NALP1 inh -12, APOBEC3G inh 16, PolyA inh -14 and APOBEC3A inh -2.
Cc1ccccc1C(=O)NNC(=S)NC(=O)COc1ccccc1 was read as NALP1 inh -6, APOBEC3G inh 44*, PolyA inh 12, APOBEC3A inh -8, APOBEC3G confirm 64* and UDG ctr A3G -2.
Screening COc1cccc(NC(=O)c2ccnc(N3CCC(C(=O)NCc4cc(OC)ccc4OC)CC3)c2)c1 returned NALP1 inh 12, APOBEC3G inh -1, PolyA inh -6 and APOBEC3A inh -2.
Screening CC1Sc2ccc(C(=O)NCc3ccccn3)cc2NC1=O (stereo not given) returned APOBEC3G inh 55*, APOBEC3A inh 3, APOBEC3G confirm 33* and UDG ctr A3G -3.
